For the assay, the system named is Trichuris muris adult worms. The assay can be described thus: mean motility score (Paragon pixel variance) of adult worms (arbitrary units); higher = more motile worms, i.e. less anthelmintic effect; extreme values may be limits of the assay. The note with it: 100 µM; 24 h. On the procedure:
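Primary ex vivo screen of 409 approved drugs against adult Trichuris muris worms: one worm per well in RPMI-1640 with penicillin/streptomycin, 100 µM drug in 1% DMSO, 37 °C, 5% CO2 for 24 h. Motility was recorded with INVAPP (200-frame movies) and scored with the Paragon pixel-variance algorithm. Values are means of triplicate wells run on three occasions; levamisole was the positive control and DMSO the negative control.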
On to `COc1ccc(C(CN(C)C)C2(O)CCCCC2)cc1.Cl` (centres undefined) [venlafaxine hydrochloride], for which the mean motility score is 1570.
As for `Cl.O=C(CCCN1CCC(n2c(=O)[nH]c3ccccc32)CC1)c1ccc(F)cc1` [benperidol hydrochloride], the figure is 3960.
For the molecule `COc1cc2c(c(OC)c1OC)-c1ccc(OC)c(=O)cc1[C@@H](NC(C)=O)CC2` [colchicine], the mean motility score was determined as 1420.
As for `CN(C)C(=O)Oc1cccc([N+](C)(C)C)c1.COS(=O)(=O)[O-]` [neostigmine methylsulfate], the figure is 1600; as for `COc1ccc(CCN2CCC(Nc3nc4ccccc4n3Cc3ccc(F)cc3)CC2)cc1` [astemizole], 0.
As to `CNC(=O)Oc1ccc2c(c1)[C@]1(C)CCN(C)[C@@H]1N2C` [physostigmine], the mean motility score worked out at 3170.
As for `CC[C@H]1[C@H]2CC3[C@@H]4N(C)c5ccccc5[C@]45C[C@H]([C@@H]2C5O)N3[C@@H]1O` (some centres undefined) [ajmaline], the figure is 1790; as for `[O-][n+]1ccccc1S` [pyrithione], 3120; as for `CC(C)N(CCC(C(N)=O)(c1ccccc1)c1ccccn1)C(C)C` (centres undefined) [disopyramide], 1630.
As for `C[C@H](N)[C@H](O)c1ccc(O)c(O)c1` [levonordefrin], the figure is 2110; as for `C[N+](C)(C)CCCCCCCCCC[N+](C)(C)C.[Br-].[Br-]` [decamethonium bromide], 2280; as for `O=C1CC[C@@]2(O)[C@H]3Cc4ccc(O)c5c4[C@@]2(CCN3CC2CC2)[C@H]1O5` [naltrexone], 3530.
The same measure for `CC[C@@H](CO)NC(=O)[C@@H]1C=C2c3cccc4[nH]cc(c34)C[C@H]2N(C)C1.O=C(O)/C=C\C(=O)O` [methylergonovine maleate]: 2650; for `CN1C[C@H](C(=O)N[C@]2(C)O[C@@]3(O)[C@@H]4CCCN4C(=O)[C@H](Cc4ccccc4)N3C2=O)CC2c3cccc4[nH]cc(c34)C[C@H]21.CS(=O)(=O)O` (some centres undefined) [dihydroergotamine methanesulfonate]: 1730.
Consider `N[C@@H](Cc1cc(Br)c(O)c(Br)c1)C(=O)O` [3,5 dibromotyrosine], for which the mean motility score was found to be 3040.
The same measure for `CCOP(=O)(OCC)Oc1ccc([N+](=O)[O-])cc1` [paraoxon]: 0; for `CCCN1C[C@H](CSC)C[C@@H]2c3cccc4[nH]cc(c34)C[C@H]21.CS(=O)(=O)O` [pergolide mesylate]: 3150.
As for `C#CCN(C)[C@H](C)Cc1ccccc1.Cl` [selegiline hydrochloride], the figure is 2950; as for `C#C[C@]1(O)CC[C@H]2[C@@H]3CCC4=CC(=O)CC[C@]4(C)[C@H]3CC[C@@]21C` [ethisterone], 1590.
As for `C=CCN1CC[C@]23c4c5ccc(O)c4O[C@H]2C(=O)CC[C@@]3(O)[C@H]1C5.Cl` [naloxone hydrochloride], the figure is 3870; as for `CN(C)C(=O)Oc1cc(OC(=O)N(C)C)cc(C(O)CNC(C)(C)C)c1.Cl` (centres undefined) [bambuterol hydrochloride], 1410.
`CC(C)C[C@H]1C(=O)N2CCC[C@H]2[C@]2(O)O[C@](NC(=O)C3C=C4c5cccc6[nH]c(Br)c(c56)C[C@H]4N(C)C3)(C(C)C)C(=O)N12.CS(=O)(=O)O` (some centres undefined) [bromocriptine methanesulfonate] gave a mean motility score of 2300.
The same measure for `CN(C)C(=O)Oc1ccc[n+](C)c1.[I-]` [pyridostigmine iodide]: 2610; for `COc1cc([C@@H]2c3cc4c(cc3[C@H](O)[C@H]3COC(=O)[C@H]23)OCO4)cc(OC)c1OC` [podofilox]: 3650.

For the origin of these results see the supplement of paper PMC10503962.
